Bioassay records: PubChem, National Center for Advancing Translational Sciences (NCATS)
A selection: hits, their analogues and other compounds. The true share with any hit is near 21%.
IL-1B inflam inh: inhibitors of inflammasome signaling (IL-1 beta secretion). hit rate 4.7% among 360,000. THP-1 LPS/ATP IL-1B secretion, AlphaLISA, 16 h; stronger effect = lower value. activity change, % at 57.5 µM; in the data active means activity change below about -50%; inconclusive means mostly about -30% to -49%
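THP-1 cells pretreated 1 hr with compounds (up to 57.5 uM final), then stimulated with LPS (250 ng/mL final) plus ATP (1.25 mM final); secreted IL-1B measured by AlphaLISA after 16 hr, decreased signal indicating inhibition.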
D3 ag: D3 dopamine receptor (human) agonism. D3R DiscoveRx beta-arrestin cells, luminescence, 90 min. hit rate 0.58% among 410,000. max activation, %; in the data active means max activation above about 30%
Target sequence (P35462 whole entry, looked up): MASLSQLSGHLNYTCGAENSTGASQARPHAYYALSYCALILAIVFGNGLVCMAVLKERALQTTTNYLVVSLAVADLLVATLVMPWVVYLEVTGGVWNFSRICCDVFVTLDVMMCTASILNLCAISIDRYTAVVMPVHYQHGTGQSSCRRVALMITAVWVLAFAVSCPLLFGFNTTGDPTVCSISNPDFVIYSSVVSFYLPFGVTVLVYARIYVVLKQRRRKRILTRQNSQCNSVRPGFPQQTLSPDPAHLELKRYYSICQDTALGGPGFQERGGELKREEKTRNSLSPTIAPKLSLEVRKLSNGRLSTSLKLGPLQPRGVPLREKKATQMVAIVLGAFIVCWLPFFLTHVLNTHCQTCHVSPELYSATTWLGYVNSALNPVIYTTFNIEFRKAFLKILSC
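Cells at 1500/well, incubated overnight, then treated with pinned compounds (dopamine as control) for 90 min at 37 degrees C. DiscoveRx reagent added for 30 - 60 minutes at room temperature; luminescence read.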
DT40 TDP1 CPT: DT40-hTDP1 cell growth loss with CPT | chicken DT40 Tdp1-/-;hTDP1 cells + 20 nM CPT, ATP luminescence, 48 h | Potency, µM (top dose mostly 46.2 µM), usual class: inhibitors | hit rate 12% among 420,000 | AID 686979; further: nearly all actives have a fitted effect of over 55% in size
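Chicken DT40 Tdp1-/- cells complemented with human TDP1, 400 cells/well, exposed to compounds plus 20 nM camptothecin for at least 48 h at 37 C; viability read as ATP content by CellTiter-Glo luminescence.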
ClpP mod: qHTS Assay for Activators of ClpP | ATP-dependent Clp protease proteolytic subunit (Bacillus subtilis (strain 168)), P80244 | purified B. subtilis ClpP, FRET peptide cleavage, 20 min | hit rate 1.9% among 340,000 | Potency, µM (titrated, usually from 57.5 µM); active means well fitted falling curve with a large enough effect; inconclusive means small, poorly fitted or top-dose-only effect; inactive means no such curve, though single readings can be large or run the other way; further: the source files actives as falling curves though it sought activators and does not explain the sign; nearly all actives have a fitted effect of over 65% in size
Target sequence (P80244 whole entry, looked up): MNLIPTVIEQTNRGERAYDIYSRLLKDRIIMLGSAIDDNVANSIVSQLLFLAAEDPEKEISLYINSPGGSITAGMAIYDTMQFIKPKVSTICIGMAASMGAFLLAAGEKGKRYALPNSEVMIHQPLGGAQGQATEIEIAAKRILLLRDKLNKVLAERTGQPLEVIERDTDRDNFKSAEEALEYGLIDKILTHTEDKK
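ClpP 10 microg/mL final, pH 8 Tris/KCl buffer with BSA, glycerol, Tween-20; compound pinned in; FRET-FV substrate; RT 20 min; Ex320/Em430; ΔFRET vs ADEP 5.8 microM, DMSO, no enzyme.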
D3 antag: antagonists of human D3 dopamine receptor | P35462 | D3R cells, DiscoveRx beta-arrestin luminescence, antagonist mode; stronger effect = lower value | max response, negative = inhibition, % | hit rate 2.5% among 360,000 | AID 652054; in the data active means max response below about -50%; inconclusive means no clear call, values can overlap the other calls
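Cells expressing the human receptor were seeded at 1500 cells/well, incubated overnight at 37 degrees C in 5% CO2, then exposed to library compounds with dopamine controls for 90 minutes at 37 degrees C before luminescent detection.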
TDP1 cell noCPT: qHTS for Inhibitors of human tyrosyl-DNA phosphodiesterase 1 (TDP1): qHTS in cells in absence of CPT; Potency, µM (titrated, usually from 46.2 µM), most hits filed as inhibitors; DT40 Tdp1-/- hTDP1 cells, no CPT, ATP luminescence, 48 h; hit rate 15% among 420,000; AID 686978, 2013; further: nearly all actives have a fitted effect of over 55% in size
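Chicken DT40 Tdp1-/- cells stably complemented with human TDP1 were seeded at 400 cells/well with DMSO in place of 20 nM camptothecin. After compound pinning, cells grew at least 48 hr at 37 °C; viability read by CellTiter-Glo luminescence.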
Of the large screens only hits and unclear results are named; the others gave an inactive call. Unless noted, the call rests on the fitted dose curve; in most records, active means well fitted inhibition curve with a large enough effect; inconclusive means small, poorly fitted or top-dose-only effect; inactive means flat fitted curve, though single readings scatter.

COc1cc(CN2CCC(C(=O)NC(c3ccc(F)cc3)c3ccc4ccccc4n3)CC2)cc(OC)c1 (stereo not drawn)	DT40 TDP1 CPT 3.7µM, D3 antag -68, TDP1 cell noCPT 2.9µM
O=C1C(=NO)C(c2ccccc2)Oc2ccccc21 (stereo not drawn)	IL-1B inflam inh -90 (no result: ClpP mod)
CC(C)C[C@@H](C(=O)O)N(Cc1cccc(CN([C@@H](CC(C)C)C(=O)O)S(C)(=O)=O)c1)S(C)(=O)=O	none
CSc1cccc(NC(=O)CC(c2ccc(F)cc2)N2Cc3ccccc3C2=O)c1 (stereo not drawn)	DT40 TDP1 CPT 23µM, TDP1 cell noCPT 21µM (no result: IL-1B inflam inh, D3 antag)
Cn1c(=O)[nH]c(=O)c2c1nc(N1CCN(c3ccccc3)CC1)n2CCSc1ncccn1	DT40 TDP1 CPT inconclusive, TDP1 cell noCPT 10µM
S=c1[nH]nc(COc2ccc(Cl)cc2Cl)n1-c1ccccc1	none
OCCNc1nc(Nc2ccccc2)nc(Nc2ccccc2)n1	DT40 TDP1 CPT inconclusive
COC(=O)CC[C@H](N)C(=O)O	none (no result: IL-1B inflam inh, ClpP mod, D3 antag)
COc1ccc(NC(=O)CCCNC(=O)Cn2cnc3sc(C)c(C)c3c2=O)cc1OC	D3 ag 31
CCn1c(SCC(=O)N2CCc3ccccc32)nnc1-c1c[nH]c2ccccc12	DT40 TDP1 CPT inconclusive, TDP1 cell noCPT 21µM
CC(C)Nc1nc(NC(C)C)nc(N(C)N)n1	D3 antag -53, TDP1 cell noCPT inconclusive
CC1SC(c2ccc(F)cc2)N(CCc2ccccc2)C1=O (stereo not drawn)	TDP1 cell noCPT 23µM (no result: ClpP mod)
CC(C)Sc1ncc(Cl)c(C(=O)Nc2ccc(S(=O)(=O)N3CCCCC3C)cc2)n1 (stereo not drawn)	DT40 TDP1 CPT inconclusive, TDP1 cell noCPT 18.4µM (no result: IL-1B inflam inh, D3 antag)
CCCCN1C(=O)C(=O)N(CC(=O)Nc2ccc(OC(F)(F)F)cc2)C1=O	DT40 TDP1 CPT inconclusive (no result: ClpP mod)
Cc1nc(-c2cccc(NC(=O)c3ccc(-n4nccc4C)cc3)c2)cs1	IL-1B inflam inh -84, DT40 TDP1 CPT inconclusive, TDP1 cell noCPT 21µM
CCOC(=O)Cc1c(C)nc2c(-c3ccc(Cl)cc3)c(C)[nH]n2c1=O	DT40 TDP1 CPT 23.1µM, ClpP mod 14.1µM, TDP1 cell noCPT 23.1µM
c1ccc(C2(Cn3ccc4ccccc43)OCCO2)cc1	D3 ag 71
CCOC(=O)CN(C(=O)COc1nc(-c2ccccc2)cc(C)c1C#N)c1ccccc1C	DT40 TDP1 CPT 16µM, TDP1 cell noCPT 10µM
CSc1cccc(-n2ccc(=O)c(C)c2C)c1	none (no result: ClpP mod)
CCOC(=O)c1cc2c(ccn2C)n1CC(=O)N1CCN(c2cccc(C(F)(F)F)c2)CC1	DT40 TDP1 CPT 16µM, ClpP mod inconclusive, D3 antag inconclusive, TDP1 cell noCPT 16µM
COc1ccc(-c2cc(C(=O)NCc3cccc(Cl)c3)[nH]n2)c(C)c1	DT40 TDP1 CPT inconclusive, TDP1 cell noCPT inconclusive
COc1cccc(CN(C)CC(=O)Nc2cc(S(=O)(=O)N3CCCC3)ccc2Cl)c1OC	DT40 TDP1 CPT 20.6µM, TDP1 cell noCPT inconclusive
Cc1cc(C(=O)COC(=O)C2=COCCO2)c(C)n1-c1cccc(F)c1	DT40 TDP1 CPT inconclusive, TDP1 cell noCPT inconclusive (no result: ClpP mod)
Cc1ccc(C(=O)Nn2c(N)c(S(=O)(=O)c3ccc(C)cc3)c3nc4ccccc4nc32)cc1	IL-1B inflam inh inconclusive, ClpP mod 28µM
Oc1ccc(/C=N/n2c3ccccc3c3ccccc32)cc1	DT40 TDP1 CPT inconclusive, D3 antag inconclusive, TDP1 cell noCPT 16µM
Cc1ccc(S(=O)(=O)N2CCN(c3nc(-c4ccc(C)s4)nc4ccccc34)CC2)cc1	TDP1 cell noCPT inconclusive (no result: IL-1B inflam inh, D3 ag, D3 antag)
CCNc1ncc2nc(-c3ccc(Cl)cc3)c(=O)n(-c3ccccc3)c2n1	none (no result: IL-1B inflam inh, D3 ag, ClpP mod, D3 antag)
NNC(=O)c1oc2nc(-c3ccc(Cl)cc3)cc(-c3ccccc3)c2c1N	IL-1B inflam inh -82, DT40 TDP1 CPT inconclusive (no result: ClpP mod)
O=C(CSc1cccc2cccnc12)Nc1cc(C(=O)O)cc(C(=O)O)c1	TDP1 cell noCPT inconclusive (no result: ClpP mod)
COc1ccccc1Nc1cc(C)nc2c(C)ccc([N+](=O)[O-])c12	none
O=C1N[C@@H](Cc2c[nH]c3ccccc23)C(=O)N[C@H]1Cc1ccccc1	none
CCOc1ccc2nc(NCCNC(=O)C3CC3)c(C)cc2c1	ClpP mod 40µM
CCO[C@@H]1OC(C(=O)NC2CC2)=C[C@H](c2c[nH]c3ccccc23)[C@H]1CCCO	D3 antag -65
CCn1c(SCC(=O)Nc2ccc(OC)cc2)nc2nc3c(cc2c1=O)COC(C)(C)C3	TDP1 cell noCPT inconclusive
COc1cccc(NS(=O)(=O)c2ccc3c(c2)N(C(C)=O)CCS3)c1	DT40 TDP1 CPT inconclusive, TDP1 cell noCPT inconclusive
Cc1ccc(S(=O)(=O)c2nc(S(C)(=O)=O)sc2N(C)C)cc1	none
Cn1c(NCc2ccccc2F)nc2cc(-c3cccc(C(F)(F)F)c3)sc2c1=O	DT40 TDP1 CPT 13µM, TDP1 cell noCPT 14.6µM
COc1ccc(NC(=O)N2CCC3(CC2)CCN(C(=O)c2csnn2)CC3)cc1	none (no result: IL-1B inflam inh, D3 ag, ClpP mod, D3 antag)
COc1ccc(-c2noc(CSc3nnc(Cc4ccccc4)n3-c3ccc(Cl)cc3)n2)cc1	IL-1B inflam inh inconclusive, DT40 TDP1 CPT inconclusive, TDP1 cell noCPT inconclusive
CCn1cc(/C=N\NC(=O)c2cc(-c3ccccc3OC)nc3ccccc23)c(C)n1	DT40 TDP1 CPT inconclusive, TDP1 cell noCPT 16.4µM
Cc1ccc2nc(C)cc(C(=O)N/N=C/c3ccncc3)c2c1	DT40 TDP1 CPT inconclusive, TDP1 cell noCPT inconclusive
O=C(Nc1c2c(nn1-c1ccc([N+](=O)[O-])cc1)CS(=O)(=O)C2)c1ccccc1F	none
O=C(Cc1ccc(Cl)cc1)NC1CC(=O)N(c2ccc3c(c2)OCCO3)C1 (stereo not drawn)	none (no result: IL-1B inflam inh, D3 antag)
Cc1ccc(S(=O)(=O)N2CCN(C(=O)COC(=O)COc3cccc4c3OC(C)(C)C4)CC2)cc1	none
CCn1c(SCC(=O)Nc2ccccc2C)nc2nc3c(cc2c1=O)COC(C)(C)C3	IL-1B inflam inh inconclusive, DT40 TDP1 CPT inconclusive, TDP1 cell noCPT 10µM
CC(/C=C/c1ccco1)=N/NC(=O)c1ccccc1Cl	DT40 TDP1 CPT 23.1µM, D3 antag inconclusive, TDP1 cell noCPT 16.4µM
Cc1ccc(S(=O)(=O)CC(=O)N(CCCN(C)C)c2nc3ccc(C)cc3s2)cc1	IL-1B inflam inh -55
